# Laboratory results published in publication PMC7862700, “An all-to-all approach to the identification of sequence-specific readers for epigenetic DNA modifications on cytosine”.
# Target: T1, FLI1 (Homo sapiens, UniProt Q01543 1-452)
# T1 sequence: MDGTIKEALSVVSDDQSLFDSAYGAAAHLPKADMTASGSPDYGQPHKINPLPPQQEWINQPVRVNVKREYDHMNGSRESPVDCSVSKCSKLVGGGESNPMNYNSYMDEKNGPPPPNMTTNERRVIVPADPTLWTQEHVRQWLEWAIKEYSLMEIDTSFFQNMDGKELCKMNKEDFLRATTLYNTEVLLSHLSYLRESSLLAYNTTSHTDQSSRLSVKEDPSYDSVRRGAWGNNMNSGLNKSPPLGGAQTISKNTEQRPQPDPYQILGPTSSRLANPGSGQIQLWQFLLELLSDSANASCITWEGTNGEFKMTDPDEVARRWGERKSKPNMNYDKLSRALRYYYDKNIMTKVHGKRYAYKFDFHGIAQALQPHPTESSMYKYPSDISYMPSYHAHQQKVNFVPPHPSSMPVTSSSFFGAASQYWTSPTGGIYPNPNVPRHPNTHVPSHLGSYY
# Experiment: DAPPL (digital affinity profiling via proximity ligation, sequencing); 10 mM Tris-HCl pH 7.5, 50 mM NaCl, 1 mM DTT, 4% glycerol, room temperature, 30 min; GST-TFs on glutathione beads, 16-mer random dsDNA library, 0.1% formaldehyde crosslink after washing; high values mean tight binding
# Details: protein: recombinant; tags: N-terminal GST; dsDNA, one strand shown
# Method in brief: (§1)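 In yeast, human transcription factors were expressed with a GST fusion, then pulled down on glutathione beads and given DNA barcodes. Pooled with a tag-only sample, they were exposed to 200 nmole of a 16-mer random double-stranded DNA library (Tris/NaCl/DTT/glycerol buffer, room temperature, 30 min), washed, crosslinked with 0.1% formaldehyde, proximity-ligated using BsaI/T4 ligase for 1 h at 37 °C, PCR-amplified and read on an Illumina NextSeq500. Each hexamer's frequency of reads for a factor, divided by the matching frequency for the tag-only sample, gives the binding signal.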
row,Sequence,binding signal
1,TCAGCC,"1 fold enrichment (6-mer frequency, TF over GST control)"
2,CAAAGT,"1.01 fold enrichment (6-mer frequency, TF over GST control)"
3,GATACA,"1.03 fold enrichment (6-mer frequency, TF over GST control)"
4,CAAGCT,"1.05 fold enrichment (6-mer frequency, TF over GST control)"
5,CGCGGC,"1.1 fold enrichment (6-mer frequency, TF over GST control)"
6,TGTGAT,"1.16 fold enrichment (6-mer frequency, TF over GST control)"
7,TCGTTA,"1 fold enrichment (6-mer frequency, TF over GST control)"
8,GCCGTC,"1.04 fold enrichment (6-mer frequency, TF over GST control)"
9,TGGCCA,"1.1 fold enrichment (6-mer frequency, TF over GST control)"
10,CCACAG,"1.01 fold enrichment (6-mer frequency, TF over GST control)"
11,ATGCGT,"1.06 fold enrichment (6-mer frequency, TF over GST control)"
12,CTTGAG,"1.08 fold enrichment (6-mer frequency, TF over GST control)"
13,AGGCCC,"1.01 fold enrichment (6-mer frequency, TF over GST control)"
14,CACACC,"1.07 fold enrichment (6-mer frequency, TF over GST control)"
15,TTGACG,"1.19 fold enrichment (6-mer frequency, TF over GST control)"
16,GACTGC,"1.03 fold enrichment (6-mer frequency, TF over GST control)"
17,TGATTG,"1.16 fold enrichment (6-mer frequency, TF over GST control)"
18,TGTCAA,"1.02 fold enrichment (6-mer frequency, TF over GST control)"
19,GTGTAC,"1.07 fold enrichment (6-mer frequency, TF over GST control)"
20,GTCGAC,"1.04 fold enrichment (6-mer frequency, TF over GST control)"

row,Sequence,binding signal
1,ACTGTC,"1.02 fold enrichment (6-mer frequency, TF over GST control)"
2,ACCGTT,"1.03 fold enrichment (6-mer frequency, TF over GST control)"
3,CATGGC,"1.1 fold enrichment (6-mer frequency, TF over GST control)"
4,AGTTTT,"1.05 fold enrichment (6-mer frequency, TF over GST control)"
5,GTTTGT,"1.15 fold enrichment (6-mer frequency, TF over GST control)"
6,GCCGCA,"1.01 fold enrichment (6-mer frequency, TF over GST control)"
7,CCATGG,"1.08 fold enrichment (6-mer frequency, TF over GST control)"
8,ACTCGG,"1.07 fold enrichment (6-mer frequency, TF over GST control)"
9,CGGCCC,"1.05 fold enrichment (6-mer frequency, TF over GST control)"
10,TGGCGT,"1.01 fold enrichment (6-mer frequency, TF over GST control)"
11,CGTACG,"1 fold enrichment (6-mer frequency, TF over GST control)"
12,ATTGAG,"1.08 fold enrichment (6-mer frequency, TF over GST control)"
13,CACCCA,"1.1 fold enrichment (6-mer frequency, TF over GST control)"
14,GACGAC,"1.01 fold enrichment (6-mer frequency, TF over GST control)"
15,AATGTG,"1.04 fold enrichment (6-mer frequency, TF over GST control)"
16,GCGTTG,"1.1 fold enrichment (6-mer frequency, TF over GST control)"
17,CCCGCG,"1.02 fold enrichment (6-mer frequency, TF over GST control)"
18,GTGGCA,"1.05 fold enrichment (6-mer frequency, TF over GST control)"
19,GCAGCC,"1.01 fold enrichment (6-mer frequency, TF over GST control)"

# Target: T2, ELK1 (Homo sapiens, UniProt P19419 1-428)
# T2 sequence: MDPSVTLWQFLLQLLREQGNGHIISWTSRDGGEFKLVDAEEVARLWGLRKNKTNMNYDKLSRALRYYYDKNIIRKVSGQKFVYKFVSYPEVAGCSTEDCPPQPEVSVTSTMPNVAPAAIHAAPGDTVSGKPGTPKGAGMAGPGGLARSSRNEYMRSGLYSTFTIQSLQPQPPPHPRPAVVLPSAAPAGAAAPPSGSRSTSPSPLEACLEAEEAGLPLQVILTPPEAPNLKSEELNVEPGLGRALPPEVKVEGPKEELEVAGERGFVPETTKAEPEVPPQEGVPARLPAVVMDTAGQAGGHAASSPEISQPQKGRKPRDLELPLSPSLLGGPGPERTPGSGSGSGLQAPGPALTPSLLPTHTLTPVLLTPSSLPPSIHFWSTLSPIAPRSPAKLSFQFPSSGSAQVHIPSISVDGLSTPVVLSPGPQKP
# Experiment: as above
# Details: protein: recombinant; tags: N-terminal GST; dsDNA, one strand shown
# Method in brief: as §1
row,Sequence,binding signal
1,TCAGCC,"1.11 fold enrichment (6-mer frequency, TF over GST control)"
2,CGCGGC,"1.08 fold enrichment (6-mer frequency, TF over GST control)"
3,GCCGTC,"1.03 fold enrichment (6-mer frequency, TF over GST control)"
4,TGGCCA,"1.09 fold enrichment (6-mer frequency, TF over GST control)"
5,CACACC,"1.07 fold enrichment (6-mer frequency, TF over GST control)"
6,TTGACG,"1.16 fold enrichment (6-mer frequency, TF over GST control)"
7,GACTGC,"1.03 fold enrichment (6-mer frequency, TF over GST control)"
8,TGATTG,"1.16 fold enrichment (6-mer frequency, TF over GST control)"
9,CATGGC,"1.02 fold enrichment (6-mer frequency, TF over GST control)"
10,GCCGCA,"1.03 fold enrichment (6-mer frequency, TF over GST control)"
11,CCATGG,"1.05 fold enrichment (6-mer frequency, TF over GST control)"
12,CGGCCC,"1.03 fold enrichment (6-mer frequency, TF over GST control)"
13,ATTGAG,"1.12 fold enrichment (6-mer frequency, TF over GST control)"
14,CACCCA,"1.12 fold enrichment (6-mer frequency, TF over GST control)"
15,CCCGCG,"1.05 fold enrichment (6-mer frequency, TF over GST control)"
16,GCAGCC,"1.05 fold enrichment (6-mer frequency, TF over GST control)"

# Target: T3, GABPA (Homo sapiens, UniProt Q06546 1-454)
# T3 sequence: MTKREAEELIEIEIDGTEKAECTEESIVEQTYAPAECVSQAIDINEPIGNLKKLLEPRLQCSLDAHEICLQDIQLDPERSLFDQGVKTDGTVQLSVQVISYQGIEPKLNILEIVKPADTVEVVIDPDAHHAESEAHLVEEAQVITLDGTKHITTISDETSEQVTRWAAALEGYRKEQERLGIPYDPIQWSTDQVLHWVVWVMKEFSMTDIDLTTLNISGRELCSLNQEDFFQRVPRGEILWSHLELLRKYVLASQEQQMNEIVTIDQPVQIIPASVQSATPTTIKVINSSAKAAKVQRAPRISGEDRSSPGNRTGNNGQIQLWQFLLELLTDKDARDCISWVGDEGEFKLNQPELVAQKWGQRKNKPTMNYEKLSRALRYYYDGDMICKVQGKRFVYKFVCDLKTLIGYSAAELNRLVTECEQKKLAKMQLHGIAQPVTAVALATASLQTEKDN
# Experiment: as above
# Details: protein: recombinant; tags: N-terminal GST; dsDNA, one strand shown
# Method in brief: as §1
row,Sequence,binding signal
1,TCAGCC,"1.06 fold enrichment (6-mer frequency, TF over GST control)"
2,CGCGGC,"1.15 fold enrichment (6-mer frequency, TF over GST control)"
3,TGTGAT,"1.01 fold enrichment (6-mer frequency, TF over GST control)"
4,TGGCCA,"1.16 fold enrichment (6-mer frequency, TF over GST control)"
5,ATGCGT,"1.07 fold enrichment (6-mer frequency, TF over GST control)"
6,CACACC,"1.01 fold enrichment (6-mer frequency, TF over GST control)"
7,TTGACG,"1.08 fold enrichment (6-mer frequency, TF over GST control)"
8,GACTGC,"1.11 fold enrichment (6-mer frequency, TF over GST control)"
9,TGTCAA,"1.01 fold enrichment (6-mer frequency, TF over GST control)"
10,GTCGAC,"1.02 fold enrichment (6-mer frequency, TF over GST control)"
11,ACCGTT,"1.02 fold enrichment (6-mer frequency, TF over GST control)"
12,GTTTGT,"1.03 fold enrichment (6-mer frequency, TF over GST control)"
13,GCCGCA,"1.02 fold enrichment (6-mer frequency, TF over GST control)"
14,CGTACG,"1.03 fold enrichment (6-mer frequency, TF over GST control)"
15,CACCCA,"1.11 fold enrichment (6-mer frequency, TF over GST control)"
16,GACGAC,"1.05 fold enrichment (6-mer frequency, TF over GST control)"

# Target: T4, ERG (Homo sapiens, UniProt P11308 1-479)
# T4 sequence: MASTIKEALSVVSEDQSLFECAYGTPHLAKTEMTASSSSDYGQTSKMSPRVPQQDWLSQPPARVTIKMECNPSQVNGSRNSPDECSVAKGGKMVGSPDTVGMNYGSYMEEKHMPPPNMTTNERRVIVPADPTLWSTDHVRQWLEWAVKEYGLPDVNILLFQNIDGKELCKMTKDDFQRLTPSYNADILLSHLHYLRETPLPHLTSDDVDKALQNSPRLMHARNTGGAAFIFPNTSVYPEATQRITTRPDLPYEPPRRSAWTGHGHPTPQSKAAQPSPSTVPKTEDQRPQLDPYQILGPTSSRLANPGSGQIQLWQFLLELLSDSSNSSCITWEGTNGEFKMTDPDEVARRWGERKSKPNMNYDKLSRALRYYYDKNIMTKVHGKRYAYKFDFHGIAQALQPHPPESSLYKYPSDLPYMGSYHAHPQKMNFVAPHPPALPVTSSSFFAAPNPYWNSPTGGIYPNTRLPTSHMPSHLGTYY
# Experiment: as above
# Details: protein: recombinant; tags: N-terminal GST; dsDNA, one strand shown
# Method in brief: as §1
row,Sequence,binding signal
1,GATACA,"1.03 fold enrichment (6-mer frequency, TF over GST control)"
2,CGCGGC,"1.05 fold enrichment (6-mer frequency, TF over GST control)"
3,TGTGAT,"1.06 fold enrichment (6-mer frequency, TF over GST control)"
4,TGGCCA,"1.05 fold enrichment (6-mer frequency, TF over GST control)"
5,CACACC,"1.04 fold enrichment (6-mer frequency, TF over GST control)"
6,TTGACG,"1.06 fold enrichment (6-mer frequency, TF over GST control)"
7,TGATTG,"1.08 fold enrichment (6-mer frequency, TF over GST control)"
8,TGTCAA,"1.05 fold enrichment (6-mer frequency, TF over GST control)"
9,GTCGAC,"1.07 fold enrichment (6-mer frequency, TF over GST control)"
10,CATGGC,"1.05 fold enrichment (6-mer frequency, TF over GST control)"
11,CCATGG,"1.08 fold enrichment (6-mer frequency, TF over GST control)"
12,CCCGCG,"1.02 fold enrichment (6-mer frequency, TF over GST control)"
13,GCAGCC,"1.04 fold enrichment (6-mer frequency, TF over GST control)"

# Target: ELF1 (Homo sapiens, UniProt P32519 1-619)
# Experiment: as above
# Details: protein: recombinant; tags: N-terminal GST; dsDNA, one strand shown
# Method in brief: as §1
# Chain of ELF1 (P32519 whole entry): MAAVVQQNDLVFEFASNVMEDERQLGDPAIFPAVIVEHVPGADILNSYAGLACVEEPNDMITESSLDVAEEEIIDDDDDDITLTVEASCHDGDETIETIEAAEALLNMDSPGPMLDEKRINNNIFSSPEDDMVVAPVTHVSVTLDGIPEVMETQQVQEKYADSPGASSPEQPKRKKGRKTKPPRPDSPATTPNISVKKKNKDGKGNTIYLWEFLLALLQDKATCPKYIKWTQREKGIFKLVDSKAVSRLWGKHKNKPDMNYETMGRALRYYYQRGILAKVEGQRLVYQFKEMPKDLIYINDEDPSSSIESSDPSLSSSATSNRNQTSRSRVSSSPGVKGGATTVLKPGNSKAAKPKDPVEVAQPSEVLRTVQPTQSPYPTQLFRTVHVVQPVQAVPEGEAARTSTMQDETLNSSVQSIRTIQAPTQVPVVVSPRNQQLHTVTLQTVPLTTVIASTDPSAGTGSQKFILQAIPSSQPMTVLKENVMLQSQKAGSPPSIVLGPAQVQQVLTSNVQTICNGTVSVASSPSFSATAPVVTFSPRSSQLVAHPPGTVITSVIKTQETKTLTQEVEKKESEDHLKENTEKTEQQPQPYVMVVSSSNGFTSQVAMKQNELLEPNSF
row,Sequence,binding signal
1,CAAAGT,"1.03 fold enrichment (6-mer frequency, TF over GST control)"
2,CGCGGC,"1.04 fold enrichment (6-mer frequency, TF over GST control)"
3,TGTGAT,"1.01 fold enrichment (6-mer frequency, TF over GST control)"
4,GCCGTC,"1.02 fold enrichment (6-mer frequency, TF over GST control)"
5,TGGCCA,"1.14 fold enrichment (6-mer frequency, TF over GST control)"
6,CACACC,"1.02 fold enrichment (6-mer frequency, TF over GST control)"
7,TTGACG,"1.1 fold enrichment (6-mer frequency, TF over GST control)"
8,TGATTG,"1.06 fold enrichment (6-mer frequency, TF over GST control)"
9,TGTCAA,"1.05 fold enrichment (6-mer frequency, TF over GST control)"
10,ACTGTC,"1.01 fold enrichment (6-mer frequency, TF over GST control)"
11,CATGGC,"1.02 fold enrichment (6-mer frequency, TF over GST control)"
12,GCCGCA,"1.04 fold enrichment (6-mer frequency, TF over GST control)"
13,CCATGG,"1 fold enrichment (6-mer frequency, TF over GST control)"
14,ACTCGG,"1.07 fold enrichment (6-mer frequency, TF over GST control)"
15,CGGCCC,"1.01 fold enrichment (6-mer frequency, TF over GST control)"
16,CGTACG,"1.07 fold enrichment (6-mer frequency, TF over GST control)"
